Reference: PubChem BioAssay (EPA / NIEHS)
Where “and” joins values, the source holds several entries; their conditions need not be identical. Identical values can stand only once. A structure can be active in one record and inactive in another. Calls of active or inactive are those of the source. How the source made its calls: active means hit-call score of the fitted dose curve at least 0.9, where 1 is the maximum; inactive means score below 0.9.

Tests used:
[1] = read-out: Human Leukocyte Antigen - DR isotype (HLADR), HLA-DRA (gene 3122); assay: BSK_CASM3C_HLADR: BioMAP Diversity Plus: CASM3C Assay for Human Leukocyte Antigen - DR isotype (HLADR) Biomarker Activity (AID 2283043); conditions: primary human coronary artery smooth muscle cells; actives raise or lower the signal;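 further: cell-surface HLA-DR protein level quantified by ELISA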
[2] = read-out: Macrophage colony-stimulating factor (MCSF), CSF1 (gene 1435); assay: BSK_CASM3C_MCSF: BioMAP Diversity Plus: CASM3C Assay for Macrophage colony-stimulating factor (MCSF) Biomarker Activity (AID 2283044); conditions: primary human coronary artery smooth muscle cells; actives raise or lower the signal;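 further: M-CSF protein amount quantified by ELISA after 24 h exposure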
[3] = read-out: Low-density lipoprotein receptor (LDLR), LDLR (gene 3949); assay: BSK_CASM3C_LDLR: BioMAP Diversity Plus: CASM3C Assay for Low-density lipoprotein receptor (LDLR) Biomarker Activity (AID 2283045); conditions: primary human coronary artery smooth muscle cells; actives raise or lower the signal;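 further: LDLR protein level on the cell surface quantified by ELISA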
[4] = read-out: Monocyte Chemoattractant Protein-1 (MCP1), CCL2 (gene 6347); assay: BSK_CASM3C_MCP1: BioMAP Diversity Plus: CASM3C Assay for Monocyte Chemoattractant Protein-1 (MCP1) Biomarker Activity (AID 2283046); conditions: primary human coronary artery smooth muscle cells; actives raise or lower the signal;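 further: MCP-1 level quantified by ELISA 24 h after dosing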
[5] = BSK_CASM3C_Proliferation: Cell Proliferation Assessment in the BioMAP Diversity Plus: CASM3C Assay (AID 2283047); conditions: primary human coronary artery smooth muscle cells;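 further: sulforhodamine B total protein stain as relative cell number at 560 nm; sub-confluent cells exposed 48 h before staining; fitted both ways against DMSO so gain or loss of cell number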
[6] = read-out: Monokine induced gamma interferon (MIG), CXCL9 (gene 4283); assay: BSK_CASM3C_MIG: BioMAP Diversity Plus: CASM3C Assay for Monokine induced gamma interferon (MIG) Biomarker Activity (AID 2283048); conditions: primary human coronary artery smooth muscle cells; actives raise or lower the signal;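 further: MIG protein level measured by ELISA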
[7] = read-out: serum amyloid A (SAA), SAA1 (gene 6288); assay: BSK_CASM3C_SAA: BioMAP Diversity Plus: CASM3C Assay for serum amyloid A (SAA) Biomarker Activity (AID 2283049); conditions: primary human coronary artery smooth muscle cells; actives raise or lower the signal;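 further: SAA protein level quantified by ELISA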
[8] = read-out: Thrombomodulin, THBD (gene 7056); assay: BSK_CASM3C_Thrombomodulin: BioMAP Diversity Plus: CASM3C Assay for Thrombomodulin Biomarker Activity (AID 2283051); conditions: primary human coronary artery smooth muscle cells; actives raise or lower the signal;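 further: thrombomodulin protein level measured by ELISA 24 h after dosing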
[9] = read-out: Tissue Factor, F3 (gene 2152); assay: BSK_CASM3C_TissueFactor: BioMAP Diversity Plus: CASM3C Assay for Tissue Factor Biomarker Activity (AID 2283052); conditions: primary human coronary artery smooth muscle cells; actives raise or lower the signal;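 further: cell surface tissue factor protein level read by ELISA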
[10] = BSK_CASM3C_SRB: Viability Assessment in the BioMAP Diversity Plus: CASM3C Assay (AID 2283050); conditions: primary human coronary artery smooth muscle cells;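 further: total protein by SRB staining as cytotoxicity measure in parallel cultures; cells exposed to compound for 24 h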

Measured: AC50

CC1=C(/C=C/C(C)=C/C=C/C(C)=C/C(=O)O)C(C)(C)CCC1
active: [1] 26.3 µM | [5] 20 µM | [8] 8.15 µM
not listed: [10]
inactive: all other assays above

FC(F)(I)C(F)(F)C(F)(F)C(F)(F)C(F)(F)C(F)(F)I
inactive: [8] | [9]
active: [2] 25.9 µM [middle of 5 runs] | [3] 22 µM [middle of 5 runs] | [4] 21.6 µM [middle of 5 runs] | [5] 13.6 µM [middle of 5 runs] | [6] 29.7 µM [middle of 5 runs] | [7] 17 µM [middle of 5 runs] | [10] 23.3 µM [middle of 5 runs] | [8] 17.8 µM and 50.8 µM and 7.99 µM | [9] 23.7 µM and 16.2 µM and 30 µM

CC(C)(C)c1ccc(O)c(C(C)(C)C)c1
active: [1] 9.55 µM | [2] 13.2 µM | [3] 12.3 µM | [4] 13.7 µM | [5] 11.4 µM | [6] 15.3 µM | [7] 12.4 µM | [10] 26.7 µM | [8] 35.9 µM | [9] 20 µM

c1ccc2c(c1)Cc1ccccc1-2
inactive: all assays above

c1ccc2cc3c(ccc4ccccc43)cc2c1
active: [5] 3.12 µM | [8] 2.24 µM
inactive: all other assays above

CCC(C)(C)C1CCC(O)CC1 (stereo not given)
inactive: all assays above

CCCCCCCCCCCCN1CCCC1=O
active: [5] 32.7 µM | [10] 27.4 µM | [8] 27.9 µM
inactive: all other assays above

COC(=O)CCCCC(=O)OC
inactive: all assays above

CC(O)CO (stereo not given)
inactive: all assays above

CC(=O)NC1(c2cccc(F)c2)CCN(CC[C@@]2(c3ccc(Cl)c(Cl)c3)CN(c3ccccc3)C(=O)CO2)CC1
active: [1] 28.2 µM | [3] 4.58 µM | [5] 27.3 µM | [10] 23.8 µM | [8] 26.1 µM
inactive: all other assays above

CCCOc1sc(C(=O)N2CCC(c3cc(CN)ccc3F)CC2)c(C)c1Br
active: [1] 4.87 µM | [2] 9.62 µM | [3] 27.1 µM | [4] 17.5 µM | [5] 7.94 µM | [6] 27.8 µM | [7] 11.9 µM | [10] 12.9 µM | [8] 32.6 µM | [9] 10.8 µM

CN1CCN(c2ccccc2/C=C2\SCCN(c3ccc(Cl)c(Cl)c3)C2=O)CC1
active: [3] 2.95 µM | [5] 20 µM | [10] 20 µM
inactive: all other assays above

CC(C)(C)CC(C)(C)c1ccc(O)c(-n2nc3ccccc3n2)c1
active: [1] 15.7 µM | [2] 28.8 µM | [3] 20 µM | [5] 29.8 µM | [7] 32.4 µM | [8] 22.7 µM
inactive: [4] | [6] | [10] | [9]

CN(C)C=O
inactive: all assays above

Nc1cccc2c(N)cccc12
inactive: all assays above

CCCOC(=O)c1ccc(O)cc1
inactive: all assays above
